Assay outcomes: PubChem, National Center for Advancing Translational Sciences (NCATS)
Sampled rows, rich in hits. Any-hit rate of the full collection: about 11%.
CBFb RUNX1 block = blocks binding between human CBF-beta and RUNX1. Q01196+Q13951. AlphaScreen CBFb-His/RUNX1-biotin binding, biochemical. Potency, µM (top dose mostly 59.8 µM), for inactives: at the highest dose activity, negative = inhibition, actives largely listed as inhibitors. 230,000 tested, under 10 active. AID 1477; note: % of control where 0% means no effect
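His-tagged CBF-beta and biotinylated RUNX1 (30 nM each) were premixed 20 min at room temperature, exposed to compound for 15 min, then given nickel-chelate and streptavidin AlphaScreen beads (50 ng each). After 90 min, AlphaScreen signal was read.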
ALDH1A1 inh = inhibitors of human aldehyde dehydrogenase 1A1; P00352; Purified ALDH1A1, NADH fluorescence, propionaldehyde substrate; Potency, µM (doses to about 75.3 µM), without a hit: at the top dose activity, negative = inhibition, usual class: inhibitors; 220,000 compounds, 7.3% hits; AID 1030; active = well fitted inhibition curve with a large enough effect, not every such curve was filed as active; inconclusive = small, poorly fitted or top-dose-only effect, or another doubt; inactive = no such curve, though single readings can be large or run the other way;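 note: potency is the fitted concentration of half-maximal effect; plate controls were no enzyme wells and a reference inhibitor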
HPGD block = inhibitors of human 15-hydroxyprostaglandin dehydrogenase (HPGD); AID 894; Potency, µM, for the others: at the highest dose activity change, negative = inhibition, usual class: inhibitors; purified HPGD, NADH fluorescence kinetic, PGE2 substrate; P15428; 150,000 compounds, 4.3% hits; active = well fitted inhibition curve with a large enough effect, not every such curve was filed as active; inconclusive = small, poorly fitted or top-dose-only effect, or another doubt; inactive = no such curve, though single readings can be large or run the other way; note: potency is the fitted concentration of half-maximal effect; % is set by controls: 0 for no effect and ±100 for the full control effect
Target sequence (P15428 whole entry, looked up): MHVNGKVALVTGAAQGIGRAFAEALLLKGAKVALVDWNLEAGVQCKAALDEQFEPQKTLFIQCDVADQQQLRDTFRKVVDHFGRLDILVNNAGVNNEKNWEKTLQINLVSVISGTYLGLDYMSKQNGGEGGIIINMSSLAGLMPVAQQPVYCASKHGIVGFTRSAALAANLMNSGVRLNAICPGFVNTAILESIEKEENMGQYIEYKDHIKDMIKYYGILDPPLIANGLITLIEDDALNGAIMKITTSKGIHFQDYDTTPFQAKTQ
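NADH formation kinetics: reaction with 30 uM PGE2 and 1 mM NAD+ (final), 20 nM enzyme, Tris-HCl pH 8 with Tween 20, after 15 min compound preincubation at room temperature. Fluorescence change, last versus first of five reads.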
PNC inhibitor = inhibitors of perinucleolar compartment assembly; activity change (PNC), negative = inhibition, % at 10 µM; 140,000 compounds, 3.1% hits; AID 2417; PC3M PTB-GFP, PNC prevalence imaging, 16 h; active compounds read low;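 active = readout at or below -70, meaning at least 70% loss of cells showing the perinucleolar compartment, a nuclear body marking cancer cells; inconclusive = readout between -30 and a set limit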;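 note: plate controls were DMSO wells for no effect and camptothecin positive control wells for full effect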
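Read-out is percentage of cells bearing a perinucleolar compartment, from automated 20x imaging of fixed, Hoechst-stained PC3M PTB-GFP cells. Cells were seeded 4 h, then exposed 16 h to compound (23 nl of library stock) in duplicate plates.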
HTT cytoprotect = cytoprotection in Huntington HTT-Q103 PC12 cell model | 230,000 compounds, 0.14% hits | Potency, µM (doses to about 56.4 µM), without a hit: cytoprotection (ATP increase), usual class: activators | PC12 HTT-Q103 induced, cytoprotection, ATP luminescence, 40 h | AID 1471; note: potency is the fitted concentration of half-maximal effect; % of control where 0% means no effect; nearly all actives have a fitted effect of over 45% in size
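Cells were plated at 1500 per well in phenol red-free DMEM with 5% equine and 5% calf serum. Tebufenozide (100 nM final) and compounds were added, then ATPlite reagent, and luminescence was read.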
HTT aggregate = reduces HttQ103-GFP aggregates in PC12 cells | Potency, µM (highest dose often 46.1 µM), inactives show at the top dose activity change, negative = inhibition, most hits filed as inhibitors | 220,000 compounds, 1.1% hits | PC12 HttQ103-GFP aggregates, Acumen cytometry, 40 h; note: potency is the fitted concentration of half-maximal effect; % is set by controls: 0 for no effect and ±100 for the full control effect; nearly all actives have a fitted effect of over 60% in size
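PC12 cells with ecdysone-inducible HTT exon1 Q103-GFP, induced by 100 nM tebufenozide, given compounds in a concentration series. GFP aggregates (1–25 um, 6 SD above background) counted in lysates by laser-scanning cytometry, 488 nm excitation.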
* marks the source's active call; other numbers are inactive results; [ ] = another dose, or the depositor's remark. Unless noted, calls come from the whole dose curve; as a rule, active = well fitted curve in the direction sought with a large enough effect; inconclusive = small, poorly fitted or top-dose-only effect, or another doubt; inactive = no such curve, though single readings can be large; an effect the other way counts as inactive or inconclusive.

`CCN(CC)C(=O)CC(c1ccc(OC)cc1)c1c(OC)cc(OC)c2c(-c3ccccc3)cc(=O)oc12` (centres undefined) gave CBFb RUNX1 block -29%.
CCn1cc(CN2CCN(CCc3ccccc3)C(CCO)C2)c(C)n1 (centres undefined) was read as CBFb RUNX1 block 5%, ALDH1A1 inh 2%, HTT cytoprotect -12%[10 µM] and HTT aggregate -18%[9.22 µM].
`Cc1c(C(=O)N(C)C)sc(NC(=O)c2cccc([N+](=O)[O-])c2)c1C#N` gave CBFb RUNX1 block 3%, ALDH1A1 inh -6%, HPGD block inconclusive, PNC inhibitor 12, HTT cytoprotect -21% and HTT aggregate -33%.
Screening O=C1NN(c2ccc(F)cc2)C(=O)/C1=C/c1cccs1 returned CBFb RUNX1 block 3%, ALDH1A1 inh 25µM*, HTT cytoprotect -7%[10 µM] and HTT aggregate -9%[9.22 µM].
`O=c1nc2ccccc2c2n1C[C@H](CN1CCN(c3ccccc3)CC1)N2` gave CBFb RUNX1 block 12%[21.7 µM], ALDH1A1 inh -8%, HPGD block inconclusive and HTT cytoprotect -31%[1.9 µM].
`CSc1cccc(-n2c(C)cc(C(N)=O)c2C)c1` gave CBFb RUNX1 block -12%, ALDH1A1 inh 6%, HPGD block 4.5µM*, PNC inhibitor -14, HTT cytoprotect -6%[10 µM] and HTT aggregate 13%.
Screening CCC(=O)Nc1ccc(NC(=O)CSc2nnnn2-c2ccc3c(c2)OCCO3)cc1 returned CBFb RUNX1 block -8%, ALDH1A1 inh 8% and HTT aggregate 27%.
`Cn1c(=O)c2c(nc(CN3CCC(C(N)=O)CC3)n2Cc2ccccc2Cl)n(C)c1=O` gave CBFb RUNX1 block -1%, ALDH1A1 inh 13µM*, HPGD block 0%, PNC inhibitor inconclusive, HTT cytoprotect -29%[0.074 µM] and HTT aggregate -6%[9.22 µM].
COc1cccc2cc(C(=O)NC(C)C3CCCO3)c(=O)oc12 (centres undefined) was read as CBFb RUNX1 block 1%, ALDH1A1 inh inconclusive, HPGD block -26%, PNC inhibitor -87*, HTT cytoprotect 28%[10 µM] and HTT aggregate -4%.
`COc1ccc(-c2cc(C(=O)NN)n(-c3ccccc3)n2)cc1` gave CBFb RUNX1 block -4%, ALDH1A1 inh 8.9µM*, HPGD block -14%, PNC inhibitor 14, HTT cytoprotect -15%[10 µM] and HTT aggregate inconclusive.
`Cn1nnnc1SCc1cc(=O)n2ccsc2n1` gave CBFb RUNX1 block 2%, ALDH1A1 inh 0%, HPGD block -4%, PNC inhibitor -1, HTT cytoprotect -12%[10 µM] and HTT aggregate 18%.
For Cc1nc2ccccc2cc1OCc1ccc(Cl)cc1 the results were CBFb RUNX1 block 25%, ALDH1A1 inh -11%, HPGD block -3%, PNC inhibitor -23 and HTT aggregate 7.9µM*.
For CSCSC1=C(C#N)C(c2ccc(Cl)cc2)C(C(C)=O)=C(C)N1 (centres undefined) the results were CBFb RUNX1 block inconclusive, ALDH1A1 inh 8.9µM*, HPGD block 32µM*, PNC inhibitor -23, HTT cytoprotect -4% and HTT aggregate inconclusive.
`Cn1ncc(Cl)c1C(=O)NCc1cc(C(C)(C)C)n[nH]1` gave CBFb RUNX1 block 0%, ALDH1A1 inh -8%, HPGD block 18µM*, PNC inhibitor 12, HTT cytoprotect 6%[0.074 µM] and HTT aggregate -3%.
